Screens from PubChem.
Shown is part of a subset that was picked to be rich in hits.
Marburg entry inh: qHTS for inhibitors of binding or entry into cells for Marburg Virus. Marburg virus pseudotyped entry inhibition, cell reporter. 300,000 tested, 1.8% active. Potency, µM (series often up to 37.8 µM), usual class: inhibitors; calls by dose curve; tested in HEK293 cells
AMA1-RON2 inh: qHTS for Inhibitors of AMA1-RON; Towards Development of Antimalarial Drug Lead: Primary Screen | Potency, µM (highest dose often 58.2 µM), hits mostly inhibitors | AlphaScreen AMA1-biotinylated RON2 peptide binding | Plasmodium falciparum AMA1 (3D7) - RON2 peptide interaction | 360,000 tested, 0.2% active; active means well fitted inhibition curve with a large enough effect; inconclusive means small, poorly fitted or top-dose-only effect; inactive means no such curve, though single readings can be large or run the other way; further: nearly all actives have a fitted effect of over 45% in size
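AMA1 (3D7) with his tag at 25 nM final met compounds first, then biotinylated RON2 peptide at 25 nM; detection used donor plus acceptor beads, 10 µg/mL apiece, read by AlphaScreen after 30 min at room temperature.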
LASV entry inh: qHTS for Inhibitors of binding or entry into cells for Lassa Virus; Lassa virus pseudotype entry inhibition, cell reporter; AID 540256, 2011; Potency, µM (series often up to 37.9 µM), usual class: inhibitors; 300,000 tested, 1.2% active; calls by dose curve; tested in HEK293 cells; further: nearly all actives have a fitted effect of over 50% in size
Shiga inhibitor: A qHTS for Small Molecule Inhibitors of Shiga Toxin. Vero cells, Shiga toxin protein synthesis inhibition reporter. inhibition, % at 38.7 µM. 290,000 tested, 9.2% active; in the data active means inhibition mostly above about 28%, no sharp cut-off; inactive means mostly below about 43%
Cycloheximide cs: Cycloheximide Counterscreen for Small Molecule Inhibitors of Shiga Toxin; max response, %; 300,000 tested, 12% active; AID 2314, 2010; cell reporter, cycloheximide protein synthesis inhibition counterscreen; in the data active means max response mostly above about 13%, no sharp cut-off; inactive means mostly below about 14%; further: read at 38.3 µM for the half of the compounds with a filed dose
Numbers stand for hits; . = inactive; ? = inconclusive; / = no result shown; + = active, no number; [ ] = another dose, or the depositor's remark.

SMILES | Marburg entry inh | AMA1-RON2 inh | LASV entry inh | Shiga inhibitor | Cycloheximide cs
CCC(c1ccccc1)c1nc(-c2ccccn2)no1 (stereo not given) | ? | . | . | . | .
Cc1cc(C(=O)N2CCN(c3ccc([N+](=O)[O-])cc3)CC2)n[nH]1 | / | . | / | . | .
CC1CCc2c(sc(NC(=O)c3ccco3)c2C(=O)O)C1 (stereo not given) | 3.5µM | . | ? | 126 | 40
CC(C)n1cnc2cc(NCc3ccco3)ccc21 | ? | ? | . | 72 | 41
CCCCCCn1cc(CN2CC(N3CCN(C4CCN(C)CC4)CC3)CS2(=O)=O)nn1 (stereo not given) | / | . | / | / | /
COCCCNC(=O)/C=C/c1cccc(Cl)c1 | . | . | . | . | 21
Cn1ccc(C(=O)N/N=C/c2ccncc2)n1 | . | . | ? | 27.9 | 32.3
COc1cccc(C(=O)NC(=O)Nc2cc(C)on2)c1 | . | . | / | 71 | 56
CCCn1c(/N=C/c2c[nH]c3ccccc23)nc2ccccc21 | . | . | . | . | 42
O=c1sc(/C=N/Nc2ccccc2)c(Cl)n1Cc1ccccc1 | ? | . | . | + | 33
Nc1ccc(-c2ccc(C(=O)O)s2)cn1 | / | . | / | . | .
CCCCn1c(/C=N/Nc2nc3ccccc3[nH]2)nc2ccccc21 | ? | . | ? | . | .
O=c1cc(-c2cccc(F)c2)oc2ccccc12 | . | . | . | / | /
CC12CCC(=O)C=C1CCC1C2CCC2(C)C(c3csc(N)n3)CCC12 (stereo not given) | ? | . | 13µM | / | /
Cc1ccc(C(=O)CN2C(=O)C(C)Oc3ccccc32)cc1 (stereo not given) | / | . | / | . | 33
Cc1c(C(=O)O)sc2ncn(C)c(=O)c12 | . | . | . | . | .
COc1ccc(S(=O)(=O)Nc2cc3c4c(oc3c3ccccc23)CC(C)(C)CC4=O)cc1 | 14.6µM | . | ? | . | .
CCn1ncc(NC(=S)Nc2ccc3c(c2)OCO3)c1C(N)=O | . | . | . | 67.7 | 14.8
NS(=O)(=O)c1cc(C(=O)OCC(=O)Nc2ccc(N3CCCCC3)cc2)ccc1Cl | / | . | / | . | 13.2
CC(C)(C)OC(=O)NCCCCCNC(=O)c1nc[nH]c1C(=O)NCC(=O)OCc1ccccc1 | / | . | / | / | /
Cn1c(SCc2ccccc2Cl)nnc1-c1cnccn1 | . | . | ? | 132.5 | 24.3
Cc1cccc(/C=N/NC(=O)c2cccc([N+](=O)[O-])c2)n1 | . | . | . | . | .
COc1cccc(/C=C/c2nc(C#N)c(NCCN(C)C)o2)c1 | . | / | . | / | /
CCS(=O)(=O)N1Cc2ccccc2CC1C(=O)Nc1nc2ccc(C)cc2s1 (stereo not given) | ? | . | ? | 68 | 39
Cc1cc(C)cc(NC(=O)Cn2c(SCc3cc(C)ccc3C)nc3ccncc32)c1 | . | / | ? | 89 | 76
SMILES | Marburg entry inh | AMA1-RON2 inh | LASV entry inh | Shiga inhibitor | Cycloheximide cs
C=CCOc1cccc(C2C(C(=O)c3ccco3)=C(O)C(=O)N2Cc2ccncc2)c1 (stereo not given) | . | . | . | 40 | 29
Cc1cc([N+](=O)[O-])cc(/C=N/n2c(C)nc3ccccc3c2=O)c1O | ? | ? | . | . | .
COC(=O)/C=c1\s/c(=C(/C#N)C(=O)NCc2ccco2)n(-c2ccccc2)c1=O | . | / | / | / | /
CCc1ccccc1NC(=O)CSc1ccsc1[N+](=O)[O-] | . | . | . | . | .
CCc1cc2c(nc1CC)CCN(CCC(C)=NOC[C@@H](C)[C@H](OCc1ccccc1)C(C)C)C2 | . | / | / | / | /
CCCCc1ccc(NC(=O)NCc2ccccn2)cc1 | . | . | ? | . | 15
Cc1cccc(NC(=O)c2ccc(S(=O)(=O)N(C)C)cc2)n1 | . | . | ? | 78 | 37
O=C(COC(=O)Cc1ccc(S(=O)(=O)N2CCOCC2)s1)Nc1ccccc1 | . | . | . | / | /
COc1ccc(C2=NC(c3ccccc3)=Nc3ccc(C)cc3N2)cc1 | . | / | . | / | /
COC(=O)/C(=C/Nc1cccc2ccccc12)[N+](=O)[O-] | . | . | . | 53 | 28
Cc1ccc(/C=N/NC(=O)C2(C)CC2(Br)Br)cc1 (stereo not given) | . | . | . | . | 13
O=C(NCc1ccccn1)c1cc(-c2ccc(Br)cc2)nc2ccccc12 | ? | . | . | . | .
COc1cc(CNc2ccc(N3CCN(C(C)=O)CC3)cc2)ccc1OCc1ccc(F)cc1 | ? | . | . | 75 | 25
Cc1ccc(C(=O)NCC(=O)Nc2ncccc2C)s1 | . | . | . | / | /
Cc1cccc(C(=O)N[C@H](C(=O)Nc2nccs2)C(C)C)c1 | . | .[11.6 µM] | . | . | .
Cc1cccc(NC(c2nnc(-c3ccccc3)o2)c2ccc(F)cc2Cl)c1C (stereo not given) | / | / | . | / | /
Cc1cc(NCc2ccccn2)ccc1Br | ? | . | . | 74 | 34
S=C(Nc1ccc(Cl)cc1)Nc1ccc2c(c1)OCCO2 | / | . | / | 58.5 | 38.6
Cc1ccc2c(=O)cc(C(=O)Nc3c(C)n(C)n(-c4ccccc4)c3=O)oc2c1C | . | / | . | / | /
Cc1ccsc1/C=N/NC(=O)c1nnn(-c2nonc2N)c1-c1ccc2c(c1)OCO2 | . | . | . | . | .
O=C(Nc1ccc2c(c1)OCO2)c1cnccn1 | . | . | / | 88 | 21
COc1ccc(CN(C(=O)c2nsc(Cl)c2Cl)C(C(=O)NC2CCCC2)c2ccc(OC)cc2)cc1 (stereo not given) | ? | . | 21µM | . | .
CCn1c(COC(=O)CNC(=O)c2cc(OC)c(OC)c(OC)c2)nc2cc(S(=O)(=O)N(C)C)ccc21 | . | . | . | / | /
Clc1ccc2[nH]c(-c3ccccc3)cc2c1 | . | . | ? | 70 | 46
Cc1ccc(-c2cn3cccnc3n2)cc1 | . | . | / | 71 | 28
SMILES | Marburg entry inh | AMA1-RON2 inh | LASV entry inh | Shiga inhibitor | Cycloheximide cs
NS(=O)(=O)c1ccc(NC(=O)c2ccc(-c3ccccc3)cc2)cc1 | . | . | . | . | .
Cc1cc(C(=O)NC2CCCCC2)c(C)o1 | ? | . | . | / | /
O=[N+]([O-])c1ccc2c(c1)nc1n2CCN(CC2CCCO2)C1 (stereo not given) | / | . | / | . | 28
COc1cc(/C=N/NC(=O)c2cccc([N+](=O)[O-])c2)cc(OC)c1O | / | . | / | . | .
O=c1c(-c2ccccc2)c[nH]n1-c1cccc([N+](=O)[O-])c1 | ? | . | . | 77 | 22
Cc1cc(C)cc(NC(=O)N2CCN(C(=O)c3nsc4ccccc34)CC2)c1 | / | / | . | / | /
COc1ccccc1-c1nc(SCC(=O)NCc2ccccc2)c2c(=O)n(C)c(=O)n(C)c2n1 | / | / | . | / | /
C=CCC(CC=C)(CNC(=O)C(=O)Nc1cccc(C(F)(F)F)c1)c1ccccc1 | . | / | . | / | /
O=C(OCC(=O)N1CCc2ccccc21)c1ccccc1F | . | . | . | 113 | 45
COc1ccc(-c2cn3c(n2)sc2cc(C(=O)NC4CCCc5ccccc54)ccc23)cc1 (stereo not given) | / | / | . | / | /
Cn1ccs/c1=N\C(=O)Nc1ccccc1 | / | . | / | 74.8 | 65.8
CCN(CC)Cc1ccc(Nc2nccc(-c3cnn4ncccc34)n2)cc1 | / | / | 0.04µM | / | /
CC1Oc2ccccc2N(CC(=O)c2ccc(F)cc2)C1=O (stereo not given) | . | . | . | . | .
